Inhibition data for 34 compounds are collected here from ChEMBL document CHEMBL1961873, “Compounds: GSK PKIS; Assays: Nanosyn kinase panel” (2012).

For the first assay, the target named is Angiopoietin-1 receptor (Homo sapiens) (UniProt Q02763). Conditions: at 1 µM.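 Further: reported value is the mean TIE2 inhibition from the GSK PKIS dataset.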
Chain of Angiopoietin-1 receptor (Homo sapiens) (Q02763 whole entry): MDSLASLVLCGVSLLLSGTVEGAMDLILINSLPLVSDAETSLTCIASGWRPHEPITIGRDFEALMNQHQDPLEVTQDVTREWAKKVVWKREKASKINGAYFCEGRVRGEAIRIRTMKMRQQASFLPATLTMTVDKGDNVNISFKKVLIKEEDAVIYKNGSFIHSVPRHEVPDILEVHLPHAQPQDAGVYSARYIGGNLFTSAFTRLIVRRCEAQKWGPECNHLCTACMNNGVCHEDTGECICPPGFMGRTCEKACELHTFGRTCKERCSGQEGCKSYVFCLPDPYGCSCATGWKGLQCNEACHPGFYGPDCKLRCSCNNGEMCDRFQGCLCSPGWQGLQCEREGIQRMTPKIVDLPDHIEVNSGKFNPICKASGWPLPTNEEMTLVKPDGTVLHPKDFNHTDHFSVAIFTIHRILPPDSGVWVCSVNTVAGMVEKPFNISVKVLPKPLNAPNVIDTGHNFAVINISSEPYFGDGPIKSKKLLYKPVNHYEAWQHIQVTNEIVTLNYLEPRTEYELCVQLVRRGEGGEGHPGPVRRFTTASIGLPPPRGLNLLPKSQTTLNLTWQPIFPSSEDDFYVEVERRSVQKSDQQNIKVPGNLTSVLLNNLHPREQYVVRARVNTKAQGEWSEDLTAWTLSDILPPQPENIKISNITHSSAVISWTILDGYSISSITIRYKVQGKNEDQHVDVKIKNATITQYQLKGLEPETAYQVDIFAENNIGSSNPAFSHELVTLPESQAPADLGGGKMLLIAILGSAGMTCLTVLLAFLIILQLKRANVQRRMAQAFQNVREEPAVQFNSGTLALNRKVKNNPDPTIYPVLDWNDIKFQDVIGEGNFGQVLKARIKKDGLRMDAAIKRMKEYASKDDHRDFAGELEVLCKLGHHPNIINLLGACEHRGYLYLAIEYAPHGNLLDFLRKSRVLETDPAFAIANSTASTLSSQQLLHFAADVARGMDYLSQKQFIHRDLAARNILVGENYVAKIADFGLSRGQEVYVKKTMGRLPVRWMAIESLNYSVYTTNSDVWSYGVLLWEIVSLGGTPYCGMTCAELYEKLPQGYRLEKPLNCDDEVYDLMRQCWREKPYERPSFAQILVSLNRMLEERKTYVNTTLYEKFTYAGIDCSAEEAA
For the compound `c1ccc(Oc2ccc(Nc3ncc(-c4ccccc4)o3)cc2)cc1`, the inhibition (in general, the drop in the measured response relative to a control, in per cent) worked out at 1.44%.
Consider `COc1cc(Nc2ncc3c(C)nc(-c4cccc(C(F)(F)F)c4)n3n2)cc(OC)c1OC`, for which the inhibition amounted to 6.29%.
As for `COc1cc2ncn(-c3cc(OCc4ccccc4C(F)(F)F)c(C(C)=O)s3)c2cc1OC`, the inhibition is 8.41%.
Still for that read-out and setting: the value for `CCc1nccc2c1nc(-c1nonc1N)n2CC` was 5.08%.
With `Cc1ccc(NC(=O)c2ccoc2)cc1-c1ccc(C(=O)NCC2CC2)cc1`, the inhibition was 3.38%.
For the compound `NC(=O)c1ccc(Oc2nccc(-c3c(-c4ccc(F)cc4)ncn3C3CCNCC3)n2)cc1`, the inhibition was 6.4%.
The same measure, in the same setting: to `FC(F)(F)c1cccc(Nc2nccc(-c3cnn4nc(-c5ccccc5)ccc34)n2)c1` belongs 4.87%; to `O=C(Nc1n[nH]c2cc(-c3ccccc3)ccc12)C1CC1`, 3.48%; to `N#Cc1ccc(Oc2nccc(-c3c(-c4ccc(F)cc4)ncn3C3CCNCC3)n2)cc1`, 8.62%.
As to `COc1cc(C)c(N(C)C(=O)CN(C)C)cc1Nc1nc(Nc2cccc(F)c2C(N)=O)c2cc[nH]c2n1`, the inhibition came to 2.24%.
As to `O=C1Nc2ccccc2/C1=C/Nc1ccc(-n2cncn2)cc1`, the inhibition stood at 4.4%.
With `CCN(CC)Cc1ccc(Nc2nccc(-c3cnn4ncccc34)n2)cc1`, the inhibition was determined as 12.2%.
With `CN(C)CCOc1ccc(-c2cc(-c3ccc4c(c3)CCC4=NO)c(-c3ccncc3)o2)cc1`, the inhibition was determined as 11.6%.
On to `COc1cc2ncn(-c3cc(OCCc4ccccc4)c(C(N)=O)s3)c2cc1OC`, for which the inhibition came out at 14.9%.
On to `CN(c1ccc(NC(=O)Nc2c(Cl)cccc2Cl)cc1)c1ccnc(Nc2cccc(CS(C)(=O)=O)c2)n1`, for which the inhibition worked out at 72.1%.
Take `NC(=O)c1cc(-c2ccncc2)cc(-c2ccccc2)c1N`: the inhibition stood at 6.28%.
In the case of `NC(=O)c1cc(-c2ccc(F)cc2)cc(-c2ccncc2)c1N`, the inhibition worked out at 3.08%.
In the case of `O=C1Nc2ccc(I)cc2C1=Cc1cc(Br)c(O)c(Br)c1`, the inhibition was 5.55%.
Same read-out and setting: to `O=C(Nc1n[nH]c2nc(-c3ccco3)ccc12)C1CC1` belongs 10.4%; to `CN1CCN(CCCNc2nc3ccc(Oc4ccc(NC(=O)Nc5cc(C(F)(F)F)ccc5F)cc4)cc3[nH]2)CC1`, 53.8%; to `COc1ccc2cc(-c3c(-c4ccncc4)nc(-c4ccc(S(C)(=O)=O)cc4C)n3C)ccc2c1`, 78.7%.
As to `CN(C)CCCNc1nccc(-c2c(-c3ccc(F)cc3)nn3cc(C(F)(F)F)ccc23)n1`, the inhibition is 9.58%.
Same read-out and setting: to `COc1cc2ncn(-c3cc(OCc4cccs4)c(C(N)=O)s3)c2cc1OC` belongs 27.3%; to `Nc1nccc(-c2c(-c3ccc(F)cc3)ncn2C2CCC(O)CC2)n1` (stereo not drawn), 4.5%.
For the compound `O=C(Nc1n[nH]c2nc(-c3ccc(O)cc3)c(Br)cc12)C1CC1`, the inhibition was determined as 26.2%.
For the compound `COc1cc(Nc2ncc3c(C)nc(-c4cccc(Oc5ccccc5)c4)n3n2)cc(OC)c1OC`, the inhibition came to 3.09%.
For `NS(=O)(=O)c1ccc(Nc2cc(-c3ccc(O)c(F)c3)n[nH]2)cc1`, the inhibition amounted to 21.7%.
As for `CNC(=O)c1cncc(/C=C/c2c(C)cccc2C)c1`, the inhibition worked out at 7.69%.
On to `Clc1ccc(CNc2nccc(-c3cnn4ncccc34)n2)cc1`, for which the inhibition came out at 4.03%.
For the compound `CCS(=O)(=O)c1ccc(OC)c(Nc2ncc(-c3cccc(-c4ccccc4F)c3)o2)c1`, the inhibition was 19%.
For `Cc1nnc(-c2ccc(C)c(-c3ccc(C(=O)NCc4ccc(Cl)cc4)cc3)c2)o1`, the inhibition was 6.89%.
In the case of `NCc1ccc(-n2c(-c3nonc3N)nc3cnccc32)cc1`, the inhibition was found to be 3.28%.
Consider `C/C(Nc1ccc(S(N)(=O)=O)cc1)=C1/C(=O)Nc2ccccc21`, for which the inhibition was determined as 2.44%.
Consider `NS(=O)(=O)c1ccc(N/N=C2\C(=O)Nc3ccc(-c4cnco4)cc32)cc1`, for which the inhibition was 4.65%.

A further assay addresses T1, Non-receptor tyrosine-protein kinase TNK1 (Homo sapiens) (UniProt Q13470).
T1 sequence (whole entry): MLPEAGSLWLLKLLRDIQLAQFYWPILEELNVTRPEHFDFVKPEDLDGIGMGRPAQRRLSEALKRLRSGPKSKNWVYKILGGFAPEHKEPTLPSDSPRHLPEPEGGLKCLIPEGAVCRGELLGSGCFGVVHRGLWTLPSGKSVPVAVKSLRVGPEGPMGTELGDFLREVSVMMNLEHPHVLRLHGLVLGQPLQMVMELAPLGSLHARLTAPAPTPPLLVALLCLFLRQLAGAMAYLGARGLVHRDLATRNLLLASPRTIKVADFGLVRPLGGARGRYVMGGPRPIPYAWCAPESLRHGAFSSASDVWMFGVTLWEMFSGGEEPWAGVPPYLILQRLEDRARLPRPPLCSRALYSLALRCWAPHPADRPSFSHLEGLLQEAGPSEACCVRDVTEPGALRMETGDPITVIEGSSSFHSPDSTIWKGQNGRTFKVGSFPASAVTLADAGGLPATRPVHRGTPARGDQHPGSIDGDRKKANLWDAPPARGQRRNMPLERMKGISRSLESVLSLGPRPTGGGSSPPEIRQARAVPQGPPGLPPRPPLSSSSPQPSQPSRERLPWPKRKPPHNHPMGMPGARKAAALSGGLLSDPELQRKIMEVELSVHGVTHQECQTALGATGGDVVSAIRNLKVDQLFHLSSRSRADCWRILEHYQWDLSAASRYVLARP
Conditions: at 0.1 µM.
In the case of `c1ccc(Oc2ccc(Nc3ncc(-c4ccccc4)o3)cc2)cc1`, the inhibition came to 0.99%.
As to `COc1cc(Nc2ncc3c(C)nc(-c4cccc(C(F)(F)F)c4)n3n2)cc(OC)c1OC`, the inhibition amounted to 15.2%.
The same measure, in the same setting: the value for `COc1cc2ncn(-c3cc(OCc4ccccc4C(F)(F)F)c(C(C)=O)s3)c2cc1OC` was 0.64%; that for `CCc1nccc2c1nc(-c1nonc1N)n2CC` was 0.71%.
As for `Cc1ccc(NC(=O)c2ccoc2)cc1-c1ccc(C(=O)NCC2CC2)cc1`, the inhibition came to 0.21%.
For the compound `NC(=O)c1ccc(Oc2nccc(-c3c(-c4ccc(F)cc4)ncn3C3CCNCC3)n2)cc1`, the inhibition stood at 4.4%.
Turning to `FC(F)(F)c1cccc(Nc2nccc(-c3cnn4nc(-c5ccccc5)ccc34)n2)c1`, the inhibition was found to be 1.51%.
Still for that read-out and setting: to `O=C(Nc1n[nH]c2cc(-c3ccccc3)ccc12)C1CC1` belongs 3.15%; to `N#Cc1ccc(Oc2nccc(-c3c(-c4ccc(F)cc4)ncn3C3CCNCC3)n2)cc1`, -0.15%.
As to `COc1cc(C)c(N(C)C(=O)CN(C)C)cc1Nc1nc(Nc2cccc(F)c2C(N)=O)c2cc[nH]c2n1`, the inhibition amounted to 1.97%.
Turning to `O=C1Nc2ccccc2/C1=C/Nc1ccc(-n2cncn2)cc1`, the inhibition is 2.41%.
The same measure, in the same setting: the value for `CCN(CC)Cc1ccc(Nc2nccc(-c3cnn4ncccc34)n2)cc1` was 5.27%; that for `CN(C)CCOc1ccc(-c2cc(-c3ccc4c(c3)CCC4=NO)c(-c3ccncc3)o2)cc1` was 2.33%; that for `COc1cc2ncn(-c3cc(OCCc4ccccc4)c(C(N)=O)s3)c2cc1OC` was 2.85%.
With `CN(c1ccc(NC(=O)Nc2c(Cl)cccc2Cl)cc1)c1ccnc(Nc2cccc(CS(C)(=O)=O)c2)n1`, the inhibition worked out at 59.8%.
Still for that read-out and setting: the value for `NC(=O)c1cc(-c2ccncc2)cc(-c2ccccc2)c1N` was 1.93%.
In the case of `NC(=O)c1cc(-c2ccc(F)cc2)cc(-c2ccncc2)c1N`, the inhibition stood at 3.42%.
Still for that read-out and setting: the value for `O=C1Nc2ccc(I)cc2C1=Cc1cc(Br)c(O)c(Br)c1` was 22.7%.
On the same count and under the same terms, the value for `O=C(Nc1n[nH]c2nc(-c3ccco3)ccc12)C1CC1` was 0.16%.
Turning to `CN1CCN(CCCNc2nc3ccc(Oc4ccc(NC(=O)Nc5cc(C(F)(F)F)ccc5F)cc4)cc3[nH]2)CC1`, the inhibition is -0.25%.
In the case of `COc1ccc2cc(-c3c(-c4ccncc4)nc(-c4ccc(S(C)(=O)=O)cc4C)n3C)ccc2c1`, the inhibition was 4.94%.
On to `CN(C)CCCNc1nccc(-c2c(-c3ccc(F)cc3)nn3cc(C(F)(F)F)ccc23)n1`, for which the inhibition is 1.15%.
Consider `COc1cc2ncn(-c3cc(OCc4cccs4)c(C(N)=O)s3)c2cc1OC`, for which the inhibition was 10.4%.
On to `Nc1nccc(-c2c(-c3ccc(F)cc3)ncn2C2CCC(O)CC2)n1` (stereo not drawn), for which the inhibition is -3.34%.
Take `O=C(Nc1n[nH]c2nc(-c3ccc(O)cc3)c(Br)cc12)C1CC1`: the inhibition came to 4.45%.
`COc1cc(Nc2ncc3c(C)nc(-c4cccc(Oc5ccccc5)c4)n3n2)cc(OC)c1OC`: the inhibition was determined as 4.56%.
Turning to `NS(=O)(=O)c1ccc(Nc2cc(-c3ccc(O)c(F)c3)n[nH]2)cc1`, the inhibition is -4.31%.
`CNC(=O)c1cncc(/C=C/c2c(C)cccc2C)c1`: the inhibition was determined as 0.82%.
Take `Clc1ccc(CNc2nccc(-c3cnn4ncccc34)n2)cc1`: the inhibition worked out at 2.4%.
For `CCS(=O)(=O)c1ccc(OC)c(Nc2ncc(-c3cccc(-c4ccccc4F)c3)o2)c1`, the inhibition was determined as 14.1%.
For `Cc1nnc(-c2ccc(C)c(-c3ccc(C(=O)NCc4ccc(Cl)cc4)cc3)c2)o1`, the inhibition is 0.68%.
For the compound `NCc1ccc(-n2c(-c3nonc3N)nc3cnccc32)cc1`, the inhibition came to 5.04%.
Take `C/C(Nc1ccc(S(N)(=O)=O)cc1)=C1/C(=O)Nc2ccccc21`: the inhibition is -3.91%.
Take `NS(=O)(=O)c1ccc(N/N=C2\C(=O)Nc3ccc(-c4cnco4)cc32)cc1`: the inhibition is 9.41%.
